Screens (PubChem BioAssay)
CYP2C19 act = cytochrome P450 2C19 (human) activation; recombinant CYP2C19, luciferin-H EGE luminescence; stronger effect = higher value; 0 = fully inhibited enzyme, 1 = untreated enzyme; activation factor at 5 µM; 96,000 tested, under 10 active; P33261; AID 1025;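 active = activation factor of at least 2 at 5 µM in the primary screen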
DAT uptake mod = human DAT dopamine uptake with cocaine, either direction; Q01959; LLC-PK1 hDAT cells, [14C]-dopamine uptake with cocaine IC80; actives deviate in either direction; B-score at 10 µM; 110,000 tested, 1.3% active;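 active = Z score or B-score, a plate-position-corrected score, falls beyond the plate's 99.7% confidence bounds, in either direction; inactive = both scores lie inside the 99.7% bounds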
CYP2C19 inhib = human CYP2C19 inhibition; P33261; inhibition, % at 5 µM; 96,000 tested, 21% active; CYP2C19 Supersomes, luciferin-H EGE luminescence, 30 min;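 active = CYP2C19 inhibition above a set limit at 5 µM in the primary screen, cut at about 50% in these data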
CYP2C9 inh = human CYP2C9 inhibition; P11712; CYP2C9 Supersomes, luciferin-H conversion, luminescence; inhibition, % at 5 µM; 96,000 tested, 20% active; AID 777;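 active = blocking of liver enzyme CYP2C9 beyond about 50% at 5 µM, limit read from the data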
Target sequence (P11712 whole entry, looked up): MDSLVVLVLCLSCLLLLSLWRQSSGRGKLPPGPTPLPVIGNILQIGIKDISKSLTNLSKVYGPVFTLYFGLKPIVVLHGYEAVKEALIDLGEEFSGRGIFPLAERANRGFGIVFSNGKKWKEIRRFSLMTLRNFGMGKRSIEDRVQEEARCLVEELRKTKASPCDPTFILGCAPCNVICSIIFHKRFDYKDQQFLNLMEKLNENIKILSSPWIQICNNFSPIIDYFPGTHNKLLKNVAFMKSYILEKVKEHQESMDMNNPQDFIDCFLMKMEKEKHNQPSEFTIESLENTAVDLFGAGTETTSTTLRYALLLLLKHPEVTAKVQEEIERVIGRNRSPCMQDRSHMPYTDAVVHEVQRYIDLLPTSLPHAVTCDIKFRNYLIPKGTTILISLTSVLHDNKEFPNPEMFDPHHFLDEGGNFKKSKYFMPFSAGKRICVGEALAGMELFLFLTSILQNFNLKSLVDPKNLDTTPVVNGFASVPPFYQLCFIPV
D1 mod = allosteric modulators of human D1 dopamine receptor. B-score at 10 µM. P21728. AID 641. HEK293 D1, CRE-luciferase, dopamine EC30 potentiation; actives deviate in either direction. 58,000 tested, 5.9% active;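 active = luminescence count or its row- and column-corrected plate score outside the 99.7% band of the plate's sample wells, on either side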
CYP2C9 act = CYP2C9 (human) activation | P11712 | recombinant CYP2C9, luciferin-H conversion, luminescence; stronger effect = higher value; factor 1 = untreated enzyme, 0 = blocked | activation factor at 5 µM | 96,000 tested, 1.4% active | AID 1024;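 active = activation factor of 2 or more for CYP2C9 at a 5 µM dose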
Large screens that a line does not name were inactive. Compounds with a hit are over-represented: about 28% of the library has one in this group of screens.

Cc1ccsc1C1Nc2ccc3ncccc3c2C2=C1C(=O)CCC2 (configuration not stated)	CYP2C19 inhib 90, CYP2C9 inh 85 (no result: D1 mod)
Cn1c2ccccc2c2c(C(=O)N3CCN(c4ccccc4)CC3)cn(C3CCCC3)c(=O)c21	CYP2C9 inh 52
Cc1noc(C)c1CN1C(=O)NC2(CCc3ccccc3C2)C1=O (configuration not stated)	none (no result: CYP2C19 act, CYP2C19 inhib, CYP2C9 inh, CYP2C9 act)
CCOC(=O)c1[nH]c(C)c(C(=O)NCCc2ccc(OC)cc2)c1C	CYP2C9 inh 71.6 (no result: D1 mod)
Cc1nc2ncnn2c(N2CCN(C(=O)Cc3cccs3)CC2)c1C	none
Fc1cccc(Cl)c1Cn1nnc2c(NCc3ccccn3)ncnc21	none (no result: CYP2C19 act, CYP2C19 inhib, CYP2C9 inh, CYP2C9 act)
Cc1cnc(SCCc2ccncc2)nc1C	CYP2C19 inhib 76
Cc1c(C(=O)OC(C)C)sc(NC(=O)C2CCCO2)c1C(=O)OC(C)C (configuration not stated)	CYP2C19 inhib 69, CYP2C9 inh 76 (no result: D1 mod)
CCOCCCNC(=O)c1c[nH]c2ccc(S(=O)(=O)Nc3cccc(OC)c3)cc2c1=O	CYP2C9 inh 68
CCNC(=O)CCCOc1ccc(Cl)cc1Cl	CYP2C19 inhib 83
C=CCn1c(SCC(=O)OCC)nc2cc(C(=O)NCc3ccco3)ccc2c1=O	CYP2C9 inh 54 (no result: DAT uptake mod, D1 mod)
COc1ccc(S(=O)(=O)N2CCN(C(=O)NCc3ccccc3)CC2)cc1	none
Cc1cnc(NC(=O)COc2cccc3c2OC(C)(C)C3)s1	none (no result: D1 mod)
O=C(CCCCCN1C(=O)c2ccccc2C1=O)NC1CCCC1	CYP2C19 inhib 77.9, CYP2C9 inh 88.7
COc1ccccc1OCCCc1c(C)n[nH]c1C	CYP2C19 inhib 66.7
CCOC(=O)c1sc(=S)n(C)c1N	D1 mod 4.53
O=C(NCC1CCCO1)C1CC(=O)N(c2ccc(F)c(Cl)c2)C1 (configuration not stated)	none (no result: D1 mod)
COCc1nnc(NC(=O)CCCCCN2C(=O)c3ccccc3C2=O)s1	CYP2C9 inh 63.4 (no result: D1 mod)
CCCNC(=O)c1ccccc1NC(=O)C1COc2ccccc2O1 (configuration not stated)	CYP2C19 inhib 59 (no result: D1 mod)
CCCCn1c(NC(=O)c2ccccc2)c(C#N)c2nc3ccccc3nc21	CYP2C9 inh 81 (no result: DAT uptake mod)
Clc1ccc(OCCCc2nc(-c3ccncc3)no2)c(Cl)c1	CYP2C19 inhib 86.8, CYP2C9 inh 84.1 (no result: D1 mod)
CCN(CC(=O)Nc1cccc(OC)c1)C(=O)c1ccc(C)s1	CYP2C19 inhib 76.3, CYP2C9 inh 72.4 (no result: D1 mod)
Cn1c(Sc2nc3ccccc3n2C)nc2ccccc21	CYP2C19 inhib 95, CYP2C9 inh 53
Cc1c(NC(=O)C2Cc3ccccc3CN2C(=O)c2ccco2)c(=O)n(-c2ccccc2)n1C (configuration not stated)	none
Cc1cc(C)nc(NS(=O)(=O)c2ccc(NC(=O)c3ccc4c(c3)OCO4)cc2)n1	CYP2C9 inh 52
COc1cc(SC)ccc1C(=O)Nc1ccc2c(c1)CCN2S(C)(=O)=O	none
Cc1ccc(NC2SC(=O)N(CC(=O)O)C2=O)cc1 (configuration not stated)	CYP2C9 inh 61.0 (no result: D1 mod)
c1ccc(N(c2ccccc2)c2nc(N3CCCC3)nc(-n3ccnc3)n2)cc1	none (no result: DAT uptake mod)
CN1CCc2nc(NC(=O)c3cccc(S(=O)(=O)N4CCc5ccccc54)c3)sc2C1	none
COC(=O)[C@@]1(Cc2ccc(OC)cc2)[C@H]2c3cc(C(=O)N4CCCC4)n(CCSCCO)c3C[C@H]2CN1C(=O)c1ccccc1	none (no result: CYP2C19 act, CYP2C19 inhib, CYP2C9 inh, D1 mod, CYP2C9 act)
Cc1ccc(S(=O)(=O)/N=C(\Sc2ccccc2)c2ccccc2)cc1	CYP2C9 inh 62 (no result: D1 mod)
O=C(COc1ccccc1Cl)N1CCN(c2ccc(F)cc2)CC1	CYP2C19 inhib 82
C#CCO[C@@H]1C[C@H](n2ccc(NC(=O)c3ccccc3)nc2=O)O[C@@H]1CO	none (no result: CYP2C19 act, CYP2C19 inhib, CYP2C9 inh, D1 mod, CYP2C9 act)
COc1ccc(N2CCN(C(=O)CSc3nnc4c5cc(C)ccc5n(C)c4n3)CC2)cc1	CYP2C19 inhib 80.6, CYP2C9 inh 55.9 (no result: D1 mod)
CCOC(=O)c1sc(C)c2c(=O)n(CCCN3CCOCC3)cnc12	none
